This is an account of results in a collection of fitness landscapes (doi:10.1126/science.1257360).

B1: PhoQ; a variant is named by its letters at X, in order, P23837 (parent)
chain: MKKLLRLFFPLSLRVRFLLATAAVVLVLSLAYGMVALIGYSVSFDKTTFRLLRGESNLFYTLAKWENNKLHVELPENIDKQSPTMTLIYDENGQLLWAQRDVPWLMKMIQPDWLKSNGFHEIEADVNDTSLLLSGDHSIQQQLQEVREDDDDAEMTHSVAVNVYPATSRMPKLTIVVVDTIPVELKSSYMVWSWFIYVLSANLLLVIPLLWVAAWWSLRPIEALAKEVRELEEHNRELLNPATTRELTSLVRNLNRLLKSERERYDKYRTTLTDLTHSLKTPLXXLQXXLRSLRSEKMSVSDAEPVMLEQISRISQQIGYYLHRASMRGGTLLSRELHPVAPLLDNLTSALNKVYQRKGVNISLDISPEISFVGEQNDFVEVMGNVLDNACKYCLEFVEISARQTDEHLYIVVEDDGPGIPLSKREVIFDRGQRVDTLRPGQGVGLAVAREITEQYEGKIVAGESMLGGARMEVIFGRQHSAPKDE

Over roughly 140,000 sequences, “enrichment ratio after two sorts for PhoP signalling” has its median near 0; the highest 2% begin near 11. The entries come from a sample that favours the highest values as a whole.

The assay covers variants of B1. The assay is described as follows: enrichment ratio after two sorts for PhoP signalling (ratio (wild type AVST 3.29)); higher = more functional. Conditions: with PhoP (E. coli).
As to DTPY, the enrichment ratio was not above 0.25.
In the case of IRAT it was not above 0.25.
Then KYIW, with not above 0.25; and VAVA, with not above 0.25; and AHMQ, with not above 0.25.
In the case of IGMY, the enrichment ratio is not above 0.25.
KQNT: the enrichment ratio is not above 0.25.
Then QIGW, with not above 0.25; and SIGD, with 7.24.
On to KYLA, for which the enrichment ratio is not above 0.25.
For the variant SIFA, the enrichment ratio is not above 0.25.
As for SQTA, the enrichment ratio was determined as 0.808.
Take SITA: the enrichment ratio amounted to 20.
On to SFTI, for which the enrichment ratio is not above 0.25.
As for SITS, the enrichment ratio was determined as 11.6.
Then KYTA, with not above 0.25; and KYTS, with not above 0.25.
SILA: the enrichment ratio worked out at 16.9.
Turning to SIDW, the enrichment ratio is not above 0.25.
Take SQTI: the enrichment ratio was found to be 13.3.
As for AKHI, the enrichment ratio was not above 0.25.
As for WPAY, the enrichment ratio was not above 0.25.
In the case of GVTN it was not above 0.25.
Then NYMC, with not above 0.25.
ICGD: the enrichment ratio is not above 0.25.
On to LGEW, for which the enrichment ratio was not above 0.25.
Then SQAN, with 6.83; and EDDL, with not above 0.25.
Then SQTS, with 11.8; and KSTS, with not above 0.25.
In the case of SSTI, the enrichment ratio stood at 13.8.
With SISA, the enrichment ratio stood at 11.9.
For SSWI, the enrichment ratio is 2.38.
Take SIMS: the enrichment ratio stood at 12.1.
For the variant FQTS, the enrichment ratio was not above 0.25.
Consider SSLY, for which the enrichment ratio was 8.15.
With SIYI, the enrichment ratio was not above 0.25.
Then KYMS, with not above 0.25; and KYSA, with not above 0.25.
On to SIKQ, for which the enrichment ratio was not above 0.25.
Take DYKN: the enrichment ratio was not above 0.25.
For the variant KNRG, the enrichment ratio is not above 0.25.
As to IQKG, the enrichment ratio is not above 0.25.
As for SNAN, the enrichment ratio worked out at 6.54.
Take EFAY: the enrichment ratio was not above 0.25.
Consider NQTC, for which the enrichment ratio was not above 0.25.
Turning to KYWD, the enrichment ratio is not above 0.25.
In the case of SQTC it was 20.9; in that of WIAK, not above 0.25; in that of SPWD, not above 0.25.
Take KYTI: the enrichment ratio is not above 0.25.
In the case of SIWD, the enrichment ratio came to 14.
Regarding IQTC, the enrichment ratio is not above 0.25.
For the variant SIAK, the enrichment ratio stood at 11.2.
Consider SITI, for which the enrichment ratio worked out at 19.7.
On to SILY, for which the enrichment ratio was not above 0.25.
As to KYAK, the enrichment ratio is not above 0.25.
ELMG: the enrichment ratio is not above 0.25.
On to HETM, for which the enrichment ratio was not above 0.25.
Consider NFED, for which the enrichment ratio is not above 0.25.
In the case of DCAY, the enrichment ratio was not above 0.25.
For KYSH, the enrichment ratio is not above 0.25.
As to QGAE, the enrichment ratio was not above 0.25.
Take FIVP: the enrichment ratio is not above 0.25.
With FWLL, the enrichment ratio is not above 0.25.
As to PSSI, the enrichment ratio was not above 0.25.
For QLYR, the enrichment ratio was 0.63.
Take YEWP: the enrichment ratio was not above 0.25.
As to IVFG, the enrichment ratio is not above 0.25.
As to SWMS, the enrichment ratio is not above 0.25.
On to SPMS, for which the enrichment ratio was not above 0.25.
Regarding STMS, the enrichment ratio stood at 15.6.
Turning to NWMF, the enrichment ratio was not above 0.25.
Then AGGK, with not above 0.25.
In the case of NGSQ it was not above 0.25.
Turning to RGSQ, the enrichment ratio was not above 0.25.
Turning to AGSR, the enrichment ratio is not above 0.25.
Regarding TGSQ, the enrichment ratio was 25.1.
Turning to AGSQ, the enrichment ratio amounted to 12.9.
With LDTG, the enrichment ratio was not above 0.25.
Then DEHI, with not above 0.25; and FAGW, with not above 0.25.
With HEIN, the enrichment ratio was not above 0.25.
Take EYTQ: the enrichment ratio is not above 0.25.
AQKN: the enrichment ratio is not above 0.25.
As to AQMN, the enrichment ratio turned out to be 38.4.
In the case of SPMN it was not above 0.25; in that of STMN, 2.85; in that of SQMN, 25.3.
Take AIMN: the enrichment ratio is 5.77.
Turning to YRVY, the enrichment ratio was not above 0.25.
With YKWQ, the enrichment ratio is not above 0.25.
Regarding AEQN, the enrichment ratio worked out at 21.7.
Take AEYN: the enrichment ratio was not above 0.25.
Consider AELM, for which the enrichment ratio turned out to be 2.01.
In the case of AEEN, the enrichment ratio is not above 0.25.
For AQQV, the enrichment ratio is not above 0.25.
AEGD: the enrichment ratio was 0.253.
As for APLF, the enrichment ratio was not above 0.25.
For the variant AEQV, the enrichment ratio stood at 12.7.
In the case of AELF it was 16.2.
Then AEEA, with not above 0.25; and AELD, with 11.4.
In the case of AILD it was not above 0.25; in that of MEFK, 1.13.
In the case of WLKT, the enrichment ratio was not above 0.25.
Then LQAS, with not above 0.25; and AEWI, with not above 0.25.
In the case of AEPA it was not above 0.25.
As to AELK, the enrichment ratio came out at 11.5.
On to AELS, for which the enrichment ratio came out at 10.7.
Then AEFS, with 19; and AHLW, with not above 0.25; and AILW, with not above 0.25.
Then AEFA, with 0.58; and AELA, with 18.7; and AELY, with 9.13.
Regarding AEFP, the enrichment ratio is not above 0.25.
As for AELW, the enrichment ratio stood at 11.4.
Take SDLA: the enrichment ratio is 1.18.
For the variant VFRG, the enrichment ratio is not above 0.25.
In the case of LTPC it was not above 0.25.
For the variant YIFI, the enrichment ratio was not above 0.25.
Turning to AHGN, the enrichment ratio was not above 0.25.
Regarding AELP, the enrichment ratio was not above 0.25.
Turning to AEHK, the enrichment ratio was not above 0.25.
In the case of AEDK it was not above 0.25; in that of AELN, 12.5.
Consider AEWN, for which the enrichment ratio is not above 0.25.
In the case of AIGN, the enrichment ratio is 6.31.
Turning to AECN, the enrichment ratio came out at 6.19.
Regarding AELV, the enrichment ratio worked out at 24.4.
For AELI, the enrichment ratio came out at 30.6.
Take AEGN: the enrichment ratio amounted to 12.2.
Regarding AVWD, the enrichment ratio is not above 0.25.
Consider EYSC, for which the enrichment ratio was not above 0.25.
Take PPHG: the enrichment ratio is not above 0.25.
In the case of ISCM it was 2.52; in that of EMGW, not above 0.25.
Then YGNI, with not above 0.25; and VDAC, with not above 0.25.
Regarding QMES, the enrichment ratio is not above 0.25.
CLVG: the enrichment ratio was not above 0.25.
Then FPHK, with not above 0.25; and WEIR, with not above 0.25; and AEYR, with not above 0.25.
With AENI, the enrichment ratio is not above 0.25.
Consider MELH, for which the enrichment ratio was 6.92.
Then AENS, with 16; and AELL, with 12.1; and AELH, with 11.9.
Turning to QELH, the enrichment ratio is not above 0.25.
Consider GSMR, for which the enrichment ratio is not above 0.25.
